FLuc counter – firefly luciferase modulation, counter-screen for miR-21 project | 360,000 compounds, 6.9% hits | purified FLuc, Km substrates, luminescence inhibition | P08659 | Potency, µM (series often up to 57.5 µM), for the others: at the top dose activity change, negative = inhibition, actives largely listed as inhibitors | AID 588342;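 further: plate controls were vehicle for no effect and reference inhibitor for full effect; nearly all actives have a fitted effect of over 55% in size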
Target sequence (P08659 whole entry, looked up): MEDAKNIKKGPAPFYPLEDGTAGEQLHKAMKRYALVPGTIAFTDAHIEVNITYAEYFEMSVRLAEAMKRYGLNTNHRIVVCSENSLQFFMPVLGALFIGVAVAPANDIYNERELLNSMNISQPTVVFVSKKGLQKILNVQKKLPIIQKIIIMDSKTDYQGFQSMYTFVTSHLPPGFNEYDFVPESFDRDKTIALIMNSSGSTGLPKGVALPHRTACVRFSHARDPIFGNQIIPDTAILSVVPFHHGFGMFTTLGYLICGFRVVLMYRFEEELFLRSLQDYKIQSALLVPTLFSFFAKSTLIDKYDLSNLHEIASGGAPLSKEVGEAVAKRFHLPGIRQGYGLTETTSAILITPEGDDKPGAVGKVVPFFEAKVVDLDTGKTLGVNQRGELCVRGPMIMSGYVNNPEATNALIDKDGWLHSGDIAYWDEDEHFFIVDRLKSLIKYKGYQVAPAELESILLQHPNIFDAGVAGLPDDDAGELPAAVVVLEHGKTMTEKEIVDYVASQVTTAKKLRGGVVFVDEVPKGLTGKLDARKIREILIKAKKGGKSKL
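Biochemical qHTS of compounds, final roughly 60 µM downward over six points, against 10 nM purified firefly luciferase using Km concentrations of substrates (10 uM D-luciferin, 10 uM ATP) in Tris acetate pH 7.5 buffer; luminescence output.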
Rab9 prom act – activators of Rab9 promoter; Huh7 Rab9 promoter-luciferase reporter, luminescence, 24 h; Potency, µM (top dose mostly 9.22 µM), without a hit: at the top dose activation, negative = inhibition, hits mostly activators; 320,000 compounds, 2.8% hits; AID 485297; further: % of control where 0% means no effect; nearly all actives have a fitted effect of over 60% in size
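Promoter activation is measured as luciferase luminescence in Huh7 cells stably transfected with a Rab9 promoter–luciferase construct, following 24 h compound exposure at 37 °C and 10 min reagent incubation at ambient temperature.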
SMN2 splice up – increases expression of the SMN2 splice variant | HEK293 SMN2-luciferase splicing reporter, luminescence, 30-36 h | Potency, µM (top dose mostly 46.1 µM), for inactives: at the top dose activity change, positive = activation, usual class: activators | 210,000 compounds, 2.8% hits; further: % of control where 0% means no effect; nearly all actives have a fitted effect of over 55% in size
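qHTS luciferase splicing reporter: luminescence rises when SMN2 exon 7 is included in transfected HEK293 cells. Compound exposure lasted 30-36 h at 37C, with 4.5 mM final sodium butyrate as control, followed by a ONE-Glo read.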
ELG1 DNA repair – inhibitors of ELG1-dependent DNA repair in HEK293T cells | HEK293T ELG1-luciferase reporter, luminescence, 16 h; DNA damage induced by 5-fluorouridine | Potency, µM (titrated, usually from 46.1 µM), for inactives: at the top dose activity change, negative = inhibition, actives largely listed as inhibitors | 330,000 compounds, 2.3% hits | AID 504467; further: on the % scale 0 is the no-effect control and ±100 the full control effect; nearly all actives have a fitted effect of over 55% in size
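Reporter activity after DNA damage by 5-fluorouridine is monitored. Compound-treated cells incubate 16 hr at 37 °C, then ONE-Glo is added for 30 min before luminescence reading.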
NPC1 prom act – NPC1 promoter activation | Huh7 NPC1 promoter luciferase reporter, 24 h | Potency, µM (titrated, usually from 9.22 µM), inactives show at the top dose activation, hits mostly activators | 320,000 compounds, 2.4% hits | AID 485313; further: % of control where 0% means no effect; nearly all actives have a fitted effect of over 60% in size
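Luciferase expression driven by the NPC1 promoter was measured in stably transfected Huh7 cells after a 24 h compound incubation, using a luciferase reagent and a luminescence read.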
ELG1 genotoxic – inducers of genotoxicity in HEK293T ELG1-luciferase cells. HEK293T ELG1-luciferase reporter, luminescence, 16 h. Potency, µM (titrated, usually from 46 µM), without a hit: top-dose activity change, positive = activation, actives largely listed as activators. 330,000 compounds, 1.3% hits; further: % of control where 0% means no effect; nearly all actives have a fitted effect of over 60% in size
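Quantitative HTS format in 1536-well plates. HEK293T ELG1-luciferase reporter cells receive test compound and are incubated 16 hr at 37 °C, 5% CO2; ONE-Glo added, 30 min room temperature, then luminescence read.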
Numbers without * were called inactive; [ ] = remark or other dose. Rows were chosen to be rich in hits. Some 9.2% of all compounds tested hit in one or more screens of this group. The call rests on the fitted dose curve; in most records, active means well fitted curve in the direction sought with a large enough effect; inconclusive means small, poorly fitted or top-dose-only effect, or another doubt; inactive means no such curve, though single readings can be large; an effect the other way counts as inactive or inconclusive. Potency means the concentration at half of the fitted maximal effect.

What do the screens show for `Cc1cc(N2CCC(C)CC2)nc2ccc(NC(=O)Cc3ccccc3Br)cc12`?
FLuc counter: -7.0%; SMN2 splice up: -6.1%

What do the screens show for `COc1cccc(Nc2c(Nc3cccc(OC)c3)c(=O)c2=O)c1`?
FLuc counter: 0.7%; Rab9 prom act: -2.8%; ELG1 DNA repair: 10.4%; NPC1 prom act: -3.4%; ELG1 genotoxic: -0.1%

How did CC(=O)N(C1=C(N)C(=O)c2ccccc2C1=O)C(C)C do in these assays?
FLuc counter: -2.6%; Rab9 prom act: -23.4%; SMN2 splice up: -26.5%; ELG1 DNA repair: 23.1µM*; NPC1 prom act: -8.0%; ELG1 genotoxic: -6.7%

Results for O=C(NNC1=Nc2cccc3cccc1c23)c1ccccc1Br ?
FLuc counter: -0.8%; Rab9 prom act: -0.1%; SMN2 splice up: -22.8%[1.84 µM]; ELG1 DNA repair: 10.4%; NPC1 prom act: 0.4%; ELG1 genotoxic: 4.2%

What do the screens show for `c1ccc2c(Nc3nc(N4CCOCC4)c4ccccc4n3)cccc2c1`?
FLuc counter: inconclusive; Rab9 prom act: -4.3%; SMN2 splice up: -60.4%; ELG1 DNA repair: 23.1µM*; NPC1 prom act: 0.0%; ELG1 genotoxic: -2.6%

How did Cc1cc(Cl)ccc1OCC(=O)N(Cc1sccc1C)C1CCS(=O)(=O)C1 (stereo not drawn) do in these assays?
FLuc counter: -12.8%; SMN2 splice up: 1.9%

How did CC1CCN(C(=O)c2cc3ccccc3o2)CC1 do in these assays?
FLuc counter: 19µM*; Rab9 prom act: inconclusive; SMN2 splice up: inconclusive; ELG1 DNA repair: inconclusive; NPC1 prom act: inconclusive; ELG1 genotoxic: 13µM*

What do the screens show for `O=C(OCC#CCSc1nnc(-c2cccc3ccccc23)o1)c1ccc2ccccc2c1`?
FLuc counter: 4.6%; Rab9 prom act: -2.0%; ELG1 DNA repair: 2.8%; NPC1 prom act: 1.5%; ELG1 genotoxic: 5.0%

What do the screens show for `CCN(CC)C(=O)N1CCC(NC(=O)c2ccc(C(C)(C)C)cc2)CC1`?
FLuc counter: 1.4%; Rab9 prom act: -4.0%; SMN2 splice up: 4.6%; ELG1 DNA repair: 20.6µM*; NPC1 prom act: -4.9%; ELG1 genotoxic: -7.4%

What do the screens show for `CCOc1ccc(/C=C/c2nc(C#N)c(NCCc3ccccc3)o2)cc1`?
FLuc counter: 1.6%; SMN2 splice up: -1.1%

How did COc1ccc(C(=O)Nc2nccs2)cc1 do in these assays?
FLuc counter: 19µM*; Rab9 prom act: 3.16µM*; ELG1 DNA repair: inconclusive; NPC1 prom act: 2.24µM*; ELG1 genotoxic: inconclusive

How did Cc1cccc(NC(=O)CSc2nc3nc4c(cc3c(=O)n2-c2ccccc2)CCCC4)c1 do in these assays?
FLuc counter: -1.6%; Rab9 prom act: 2.2%; SMN2 splice up: -1.6%; ELG1 DNA repair: 14.6µM*; NPC1 prom act: 0.8%; ELG1 genotoxic: -3.5%

What do the screens show for `COc1cc(C(=O)O/N=C(\N)c2cccc([N+](=O)[O-])c2)cc(OC)c1OC`?
FLuc counter: -1.9%; Rab9 prom act: 7.8%; ELG1 DNA repair: -15.8%; NPC1 prom act: -3.5%; ELG1 genotoxic: 7.4%

How did Cc1cc(C(=O)O)ccc1N/C=C1\CCCC(C)C1=O (stereo not drawn) do in these assays?
FLuc counter: 0.953µM*; Rab9 prom act: inconclusive; SMN2 splice up: inconclusive; ELG1 DNA repair: inconclusive; NPC1 prom act: inconclusive; ELG1 genotoxic: inconclusive

What do the screens show for `O=C(Nc1ccc(CN2CCCCC2)cc1)c1ccc2c(c1)OCO2`?
FLuc counter: inconclusive; Rab9 prom act: 4.8%; SMN2 splice up: 8.1%; ELG1 DNA repair: inconclusive; NPC1 prom act: 0.6%; ELG1 genotoxic: inconclusive

Results for COc1ccc(-c2cn3ccc4ccccc4c3n2)cc1 ?
FLuc counter: 0.953µM*; Rab9 prom act: inconclusive; SMN2 splice up: 3.16µM*; ELG1 DNA repair: inconclusive; NPC1 prom act: inconclusive; ELG1 genotoxic: 1.16µM*

Screens deposited in PubChem BioAssay by National Center for Advancing Translational Sciences (NCATS).
